The whole screen tested about 63,000 compounds, of which about 1,100 (1.7%) were called active. Rule as the data show it: active = cytotoxicity above about 50%; inactive = the rest. Shown is part of a subset that was picked to be rich in actives. Potency and affinity values are given separately.
test: HPDE-C7 pancreatic duct cell viability loss – fluorescence, HTS (AID 430); conditions: HPDE-C7 pancreatic duct cells viability, at 10 µM, active compounds read high;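 also: cells exposed to compound for 48 hours before viability readout; 0% = vehicle and 100% = reference cytotoxic drug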

SMILES	cytotoxicity
Cc1ccc(-c2nnn(CC(=O)N(Cc3cccs3)C(C(=O)NC(C)(C)C)c3ccco3)n2)o1 (stereo unspecified)	-3.6% (inactive)
CCN(CCN(C)C)C(=O)Cn1ncc2c1-c1cc(C)ccc1OC2	-7.1% (inactive)
O=C(CNC1CCCCCC1)Nc1ccc(S(=O)(=O)NC2CC2)cc1	-6.7% (inactive)
N#Cc1c(/N=C/N2CCCC2)oc(-c2ccccc2)c1-c1ccccc1	13.1% (inactive)
O=C(O)CCc1ccc(-c2cccs2)n1NC(=O)c1ccc(Cl)cc1	0.6% (inactive)
CC[C@]1(O)C[C@@H]2CN(CCc3c([nH]c4ccccc34)[C@@](C(=O)OC)(c3cc4c(cc3OC)N(C)[C@H]3[C@@](O)(C(=O)OC)[C@H](OC(C)=O)[C@]5(CC)C=CCN6CC[C@]43[C@@H]65)C2)C1	67.3% (active)
Oc1ccc(Nc2nc(N3CCCC3)c3ccccc3n2)cc1	73.1% (active)
COc1ccc2[nH]c(=O)c(CN(Cc3nnnn3Cc3ccco3)C3CCCCC3)cc2c1	24.6% (inactive)
COc1ccc(C(=O)CSc2nnc(-c3cc4ccccc4cc3O)n2Cc2ccco2)cc1	55.6% (active)
Cc1ccc(N2C(N)=NC(N)=NC23CCCC3)c(C)c1	-2.3% (inactive)
Cc1ccc(/C(O)=C2\C(=O)C(=O)N(CC(C)O)C2c2ccc(N(C)C)cc2)cc1 (stereo unspecified)	0% (inactive)
COc1ccc(OC)c(C2NC(=O)NC(C)=C2C(=O)Nc2ccc(C)cc2C)c1 (stereo unspecified)	-13.3% (inactive)
O=C(NCC(=O)N(Cc1ccc(F)cc1)C(C(=O)NC1CCCC1)c1ccco1)c1ccco1 (stereo unspecified)	-8.4% (inactive)
Cc1cc(C)cc(N2C(=O)C3C4C=CC(C4)C3C2=O)c1 (stereo unspecified)	-5.5% (inactive)
CC(=O)OC[C@H]1O[C@@H](n2ccc(=O)[nH]c2=S)C(OC(C)=O)C1OC(C)=O (stereo partly specified)	-1% (inactive)
O=S(=O)(Nc1ccc2c(c1)OCCO2)c1ccc2oc3ccccc3c2c1	83.9% (active)

SMILES	cytotoxicity
Cc1cccc(N(CC(=O)NC2CCCC2)C(=O)CS(=O)CC(=O)Nc2ccc3c(c2)OCO3)c1 (stereo unspecified)	0.1% (inactive)
Cc1nnc(SCCn2c(N3CCN(C)CC3)nc3c2c(=O)n(C)c(=O)n3C)s1	-5.2% (inactive)
COc1cccc(C(=O)N2CCN(c3ncccn3)CC2)c1	1.5% (inactive)
CCOC(=O)Cc1csc(NC(=O)c2cccc(N3C(=O)CCC3=O)c2)n1	-14.9% (inactive)
CC(C)(C#CCN1CCCC1)OCCC#N	-16.7% (inactive)
Cc1ccc(S(=O)(=O)N(C)CC(=O)N2CCN(c3ccccn3)CC2)cc1	6.4% (inactive)
O=C(CSc1nc2ccccc2c(=O)n1Cc1ccco1)NCc1ccco1	-1.8% (inactive)
Cc1sc2ncnc(Sc3nnnn3-c3ccccc3)c2c1C	71% (active)
O=C(O)C1CCCCC1C(=O)OCCCCOC(=O)C1CCCCC1C(=O)O (stereo unspecified)	3.9% (inactive)
CC(C)[C@H](NC(=O)OC(C)(C)C)c1nnc(S(=O)(=O)Cc2c(F)cccc2Cl)o1	-7.3% (inactive)
CCOC(=O)N1CCN(C/C(C)=C/c2ccccc2)CC1	-6% (inactive)
COC(=O)CNC(=O)C(Cc1c[nH]c2ccccc12)NC(=O)OC(C)(C)C (stereo unspecified)	-5% (inactive)
COc1cc(S(=O)(=O)Nc2cccnc2)ccc1F	-3.6% (inactive)
CCn1ncc(C2=NOC(C(=O)NCc3ccc(OC)cc3)C2)c1C (stereo unspecified)	21.2% (inactive)
CCOC(=O)CSc1nnc([C@@H](NC(=O)OC(C)(C)C)C(C)C)o1	8.2% (inactive)

— PubChem BioAssay AID430 (Sanford-Burnham Center for Chemical Genomics, 2006)
